# Pf Dd2 growth – blocks in vitro growth of P. falciparum Dd2 | P. falciparum Dd2 growth, SYBR Green, 72 h | Potency, µM (top dose mostly 28.9 µM), for the others: at the highest dose activity, negative = inhibition, hits mostly inhibitors | 120,000 compounds, 4.3% hits | AID 1347417; active = well fitted inhibition curve with a large enough effect;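 note: plate controls were DMSO vehicle for no effect and reference drug for full effect; nearly all actives have a fitted effect of over 65% in size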
#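 Readout: SYBR Green fluorescence, 485 nm excitation, 535 nm emission, after ~16 h lysis at 37C. Before that, Dd2-infected red cells (2.5% hematocrit) grew 72 h with compound, 29 uM top final concentration.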
# Starred values were filed as active, the others as inactive; i = inactive; [ ] = dose if it differs, or a comment. Only a selection was taken, and hits are over-represented in it overall. Potency is the fitted concentration of half-maximal effect.
SMILES,Pf Dd2 growth
Cn1cc(-c2cc(=O)c3ccnc(Nc4ccc5[nH]ccc5c4)c3o2)cn1,7.1µM*
CC1CCN(C(=O)c2ccccc2OCC2CCCN(C3CCC3)C2)CC1 (stereo not given),-2%
C=CCNC(=O)c1cccn2nccc12,11%[44.1 µM]
COc1ccccc1N1CCN(CCCNC(=O)c2cnn(-c3ccc(C)c(C)c3)c2C2CCN(C(=O)OC(C)(C)C)CC2)CC1,5.6µM*
CNC(=O)[C@@H]1C[C@H](Oc2ccccc2)CN1C(=O)c1ccc2ccccc2n1,-25%
C[C@H]1CCCN1C(=O)c1nnc(COc2ccccc2)n1-c1ccccc1,-13%[44.1 µM]
O[C@@H]1C[C@@H](c2nc(-c3ccc4c(c3)OCO4)no2)N(CC2CCCCC2)C1,i
CCOCC(=O)N1CCC(Cc2ccc(C(=O)N(C)C)cc2)CC1,-15%
Cc1cc(Cl)ccc1OCC(=O)N1[C@@H]2CC[C@H]1CC(NC(=O)c1ccc(F)cc1)C2 (stereo not given in full),i
CSc1ccc(-c2ccc3c(c2)C(=O)N2CCN(C(=O)CCC(=O)O)C[C@H]2C(=O)N3)cc1,42%
O=C(C1CCCC1)N1CCN(C(=O)N2CC3CC(C2)[C@H]2CCCC(=O)N2C3)CC1 (stereo not given in full),25%
O=C1CCSc2ccc(S(=O)(=O)Nc3cccc(C(F)(F)F)c3)cc2N1,35%
CCCCN1C[C@@H](CO)[C@H](c2nc(CCOC)no2)C1,-14%
CCOc1ccc2c(n1)CCN(C(=O)c1ccccn1)C2,38%
COc1ccc(NC(=O)N2CCC3(CC2)SCC(=O)N3c2ccc(F)cc2)cc1,i
Cc1ccc(-c2noc([C@@H]3Cc4nc[nH]c4CN3C(=O)c3ccc(F)cc3)n2)cc1,i
CC(=O)N(C1CCOCC1)C1CCN(S(=O)(=O)c2ccccc2)CC1,-13%
CCn1c(=N)n(CC(O)COc2ccccc2)c2ccccc21 (stereo not given),7.1µM*
COc1ccc(Cn2c(C3CCN(C(=O)c4cc(F)ccc4F)CC3)n[nH]c2=O)cc1,-15%
Cc1cc(N2CCN(Cc3nc(-c4cccc(Cl)c4)no3)CC2)cc(C)n1,10µM*
COc1ccc(CNC(=O)C2CCc3sc(C(=O)N(C)C)cc3C2)cc1 (stereo not given),-5%
COC(=O)c1ccc2c(c1)N(Cc1cc(C)ccc1C)C(=O)c1ccccc1S2,i
c1ccc(-c2nc(CC3CCCNC3)no2)cc1 (stereo not given),i
COc1ccccc1Nc1ccnc(N2CC3CCC(C2)N3CC(F)(F)F)n1,-26%
COc1cc(OC)cc(C(=O)NCC2CCCN(C/C=C/c3ccccc3OC)C2)c1 (stereo not given),8.9µM*
SMILES,Pf Dd2 growth
CCOC(=O)C1CCCN(C(=O)c2coc(COc3cccc(F)c3F)n2)C1 (stereo not given),-11%
CN1C[C@H](NCc2cccc(Cl)c2)CCC[C@@H](C(=O)NCc2cc(F)cc(F)c2)CC1=O,-24%
O=C(O)CCC(=O)N1Cc2ccccc2CC2(CCN(CC3CCNC3)C2)C1 (stereo not given),14%
O=C(c1ccc(N2CC3CC(C2)[C@H]2CCCC(=O)N2C3)nc1)N1CCN(c2ccccc2)CC1 (stereo not given in full),-30%
Cc1ccc(C)c(NC(=O)CN2C(=O)NC3(CCC(C)CC3)C2=O)c1 (stereo not given),-18%
COc1ccc(C(=O)NCC(c2ccc(N(C)C)cc2)N2CCOCC2)cc1 (stereo not given),46%
COc1ccc(S(=O)(=O)N(CC(=O)NCc2ccccc2OC)c2ccc(C)cc2)cc1,-20%
CCc1nnc(SCC(=O)Nc2ccc(OC)c(OC)c2)c2cc3occc3n12,1%
Cc1ccc(C2Cn3nnc(C(=O)N4CCC(C(=O)NCC(C)c5ccccc5)CC4)c3CO2)cc1 (stereo not given),-8%
CC(C)CC(NC(=O)C1=NNC(=O)CC1)c1nnc2n1CCNCC2 (stereo not given),1%
COc1ccc(CNC(=O)Nc2cn(CC(C)C)c(=O)c3ccccc23)c(OC)c1,i
CC(C)NC(=O)C1c2ccccc2C(=O)N(Cc2ccco2)C12CCCCC2 (stereo not given),-15%
COc1ccc(NC(=O)c2nc(S(C)(=O)=O)ncc2N(Cc2ccc(C)cc2)Cc2ccco2)cc1Cl,10µM*
NC(=O)CNC(=O)[C@@]1(O)C[C@@H](O)[C@H](O)[C@@H](NC(=O)c2ccc(F)c(Cl)c2)C1,-3%[44.1 µM]
CNC(=O)[C@@H]1CN(S(=O)(=O)c2cnc[nH]2)C[C@H]1c1n[nH]c(C)n1,-5%
CCCCNc1nc2c(S(=O)(=O)c3ccc(Cl)cc3)nnn2c2ccsc12,-19%
Cc1[nH]c2ccc(F)cc2c1Cc1nc(C2CCOC2)no1 (stereo not given),-9%
COc1ccc(N2CCN(C(=O)CSCc3ccc(C)cc3)CC2)cc1,-15%
COc1ccc(C(=O)N2CCC3(CC2)N=C(c2ccc(Cl)cc2)NO3)cc1,i
CC[C@@]1(O)CCN(C(=O)c2ccccc2OC(F)(F)C(F)F)C[C@H]1O,9%
O=C(c1ccc2c(c1)N(Cc1ccccc1F)C(=O)c1ccccc1S2=O)N1CCC(Cc2ccccc2)CC1 (stereo not given),-3%
COCCOC1CCN(C(=O)COc2ccc(C)cc2)CC1,19%
NC1(C(=O)N2CCCC(CCc3cccc(C(F)(F)F)c3)C2)CC1 (stereo not given),-27%
Cc1ccc(NC(=O)N2CCC3(CC2)C(=O)N(CC(=O)N2CCCC2)CN3c2ccccc2)cc1,7.1µM*
O=C(NCc1ccccc1)c1ccc2nc(CCc3ccccc3)oc2c1,3%
SMILES,Pf Dd2 growth
COc1cc2c(cc1OC)C(CNC(=O)c1ccco1)N(C(=O)Nc1cccc(F)c1)CC2 (stereo not given),i
CN(C)C(=O)N1CCC(C(=O)N2CCOC(Cc3cccc4ccccc34)C2)CC1 (stereo not given),i
C=CCn1cc2c3c(cccc31)[C@H](CC(C)C)N[C@H](C(=O)NC1CCC1)C2,13µM*
O=Cc1cccc(-c2ccc(O)cc2)c1,13%[44.1 µM]
CCN1C(=O)c2ccccc2Sc2ccc(NC(=O)c3ccc(C#N)cc3)cc21,23%
CC(=O)C1=C(c2ccccc2)N(C(C)=O)n2c(nnc2C2CCCCC2)S1,1.1µM*
COc1ccc(NC(=O)c2c(C)oc3ccc(O)c(CN4CCN(Cc5ccccc5)CC4)c23)cc1,1.3µM*
CCc1ccc(-n2c(=O)c3cccnc3n2CC(=O)Nc2ccccc2C(F)(F)F)cc1,11µM*
Cc1ccccc1OCC(O)Cn1c(=N)n(CCN2CCCCC2)c2ccccc21 (stereo not given),2.8µM*
Cc1ccc(C(=O)Nc2ccc(-c3nnc4n3CCCC4)cc2)s1,5.6µM*

# Source: PubChem
